Several values for one entry are separate records, joined by “and”; a condition that tells them apart may be missing. Equal entries are not always repeated. Records with an inconclusive call do not appear. The source holds several records for some structures; these can differ, active in one and inactive in another. Activity calls are given as the source filed them. Unless noted, calls come from the whole dose curve; as a rule, active = well fitted curve in the direction sought with a large enough effect in the repeat runs; inconclusive = weak or mixed curves; inactive = no such curve, though single readings can be large; an effect the other way counts as inactive or inconclusive.
Experiments:
[1] = qHTS assay to identify small molecule agonists of the vitamin D receptor (VDR) signaling pathway - cell viability counter screen (AID 743224); note: nearly all actives have a fitted effect of over 50% in size; note: potency is the fitted concentration of half-maximal effect
In short: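 VDR-bla cells were preincubated 4 h at 37C/5% CO2, then exposed to compounds for 16 h. After the 2 h room-temperature bla FRET read, CellTiter-Glo was added to the same wells and luminescence read after 30 min.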

[2] = qHTS assay to identify small molecule antagonists of the vitamin D receptor (VDR) signaling pathway - cell viability counter screen (AID 743225); note: % is set by controls: 0 for no effect and ±100 for the full control effect; nearly all actives have a fitted effect of over 50% in size
In short: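 Cytotoxicity toward the VDR-bla HEK 293T line was scored by ATP-based CellTiter-Glo luminescence, read in the wells already used for the beta-lactamase readout after 16 h compound treatment under 3 nM 1-alpha,25-dihydroxyvitamin D3 stimulation.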

[3] = qHTS assay to identify small molecule agonists of the NFkB signaling pathway (AID 1159509; active = well fitted curve in the direction sought with a large enough effect in the signal ratio in the repeat runs, not every such curve was filed as active; the % refers to the signal ratio; note: series mostly up to about 61 µM; % is set by controls: 0 for no effect and ±100 for the full control effect)
In short: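 NFkB-bla ME-180 cells with a beta-lactamase reporter under an NF-kB response element were plated overnight, treated with compounds in DMSO for 5 hr at 37 C, then loaded with FRET substrate for 1.5 hr at room temperature.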

[4] = qHTS assay to identify small molecule agonists of the NFkB signaling pathway - cell viability counter screen (AID 1159515; calls by dose curve; note: series mostly up to about 61 µM; % is set by controls: 0 for no effect and ±100 for the full control effect; nearly all actives have a fitted effect of over 55% in size)
In short: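 NFkB-bla ME-180 cells, 2,000/well, were plated overnight at 37 C, 5% CO2, then exposed to compounds in DMSO for 5 hr. After the bla FRET read, CellTiter-Glo was added to the same wells; luminescence was read after 30 min at room temperature.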

[5] = qHTS assay to identify small molecule agonists of the endoplasmic reticulum stress response signaling pathway (AID 1159516; active = well fitted activation curve with a large enough effect in the signal ratio in the repeat runs, not every such curve was filed as active; the % refers to the signal ratio; note: % is set by controls: 0 for no effect and ±100 for the full control effect)
In short: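 CellSensor ESRE-bla HeLa cells, carrying a beta-lactamase reporter driven by the ER stress response element, were plated overnight and exposed to compounds for 5 hr at 37 C. Reporter activity was read as FRET substrate fluorescence after 2 hr at room temperature.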

[6] = qHTS assay to identify small molecule agonists of the endoplasmic reticulum stress response signaling pathway - cell viability counter screen (AID 1159517; calls by dose curve; note: series mostly up to about 61 µM; % is set by controls: 0 for no effect and ±100 for the full control effect; nearly all actives have a fitted effect of over 50% in size)
In short: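 Luminescence readout: CellTiter-Glo, 30 min RT, same wells as the ESRE-bla reporter read. HeLa ESRE-bla, 1,500 cells/well, o/n 37 C; cpd 5 hr 37 C/5% CO2.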

[7] = qHTS assay to identify small molecule antagonists of the retinoid-related orphan receptor gamma (ROR-gamma) signaling pathway - cell viability counter screen (AID 1159520); note: % is set by controls: 0 for no effect and ±100 for the full control effect; nearly all actives have a fitted effect of over 50% in size
In short: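 Tet-on ROR gamma CHO cells (1,000/well) were plated 4 hr, given compounds in DMSO for 2 hr at 37 C, then induced with 1 uM final doxycycline for 16 hr. Viability was read as ATP by CellTiter-Glo luminescence after 30 min.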

[8] = biological target: Nuclear receptor ROR-gamma (Homo sapiens) (UniProt P51449); assay: qHTS assay to identify small molecule antagonists of the retinoid-related orphan receptor gamma (ROR-gamma) signaling pathway (AID 1159521; note: nearly all actives have a fitted effect of over 50% in size; note: potency is the fitted concentration of half-maximal effect)
In short: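 Readout: ONE-Glo luciferase luminescence, 30 min at room temperature. System: Tet-on RORγ CHO, RORE-LUC. Sequence: compound 2 h, doxycycline 1 uM final, 16 h at 37 C.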

[9] = qHTS assay to identify small molecule agonists of the AP-1 signaling pathway - cell viability counter screen (AID 1159525; calls by dose curve; note: nearly all actives have a fitted effect of over 55% in size)
In short: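 ME-180 AP-1-bla, 2500 cells/well, Opti-MEM + 0.5% dialyzed FBS; overnight 37 °C; cpd 15-pt titration, 5 h 37 °C; CellTiter-Glo 30 min RT; luminescence read; normalised to TOAB and DMSO controls.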

[10] = qHTS assay to identify small molecule agonists of the AP-1 signaling pathway (AID 1159526; calls by dose curve; note: % is set by controls: 0 for no effect and ±100 for the full control effect)
[11] = biological target: Retinoic acid receptor RXR-alpha (Homo sapiens) (UniProt P19793); assay: qHTS assay to identify small molecule agonists of the RXR signaling pathway (AID 1159527; calls by dose curve; note: % is set by controls: 0 for no effect and ±100 for the full control effect; nearly all actives have a fitted effect of over 35% in size)
Sequence of Retinoic acid receptor RXR-alpha (Homo sapiens) (P19793 whole entry, looked up): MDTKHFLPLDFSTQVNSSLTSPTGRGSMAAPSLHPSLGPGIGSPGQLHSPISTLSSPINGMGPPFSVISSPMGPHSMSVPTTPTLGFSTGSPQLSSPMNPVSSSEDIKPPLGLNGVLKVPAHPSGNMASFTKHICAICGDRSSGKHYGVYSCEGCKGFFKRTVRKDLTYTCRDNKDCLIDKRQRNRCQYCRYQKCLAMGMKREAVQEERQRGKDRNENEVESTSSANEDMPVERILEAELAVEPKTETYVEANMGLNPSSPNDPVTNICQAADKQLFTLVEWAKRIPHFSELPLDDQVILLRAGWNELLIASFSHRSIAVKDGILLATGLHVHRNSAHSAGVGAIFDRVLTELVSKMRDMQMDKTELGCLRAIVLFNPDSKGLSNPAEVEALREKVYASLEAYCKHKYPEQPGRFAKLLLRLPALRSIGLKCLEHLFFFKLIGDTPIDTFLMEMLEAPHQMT
In short: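 Reporter activation is measured as beta-lactamase activity via FRET substrate cleavage (emission 460/530 nm) in HEK 293T cells expressing an RXR-alpha-driven bla construct, following 16 hr compound exposure at 37 C.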

[12] = qHTS assay to identify small molecule agonists of the RXR signaling pathway - cell viability counter screen (AID 1159529)
In short: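 Tox21 10K compounds were tested for cytotoxicity against GeneBLAzer RXR-alpha HEK 293T cells grown in 2% charcoal-stripped FBS. Exposure lasted 16 hr at 37 C, 5% CO2; viability read by CellTiter-Glo luminescence.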

[13] = qHTS assay to identify small molecule antagonists of the retinoid acid receptor (RAR) signaling pathway - cell viability counter screen (AID 1159551); note: % is set by controls: 0 for no effect and ±100 for the full control effect; nearly all actives have a fitted effect of over 35% in size
In short: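 C3RL4 cells were seeded overnight at 37 C, then treated with compounds plus 1 uM (final) retinol for 6 h at 37 C. Viability was read as ATP by CellTiter-Glo luminescence after 30 min at room temperature.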

[14] = qHTS assay to identify small molecule antagonists of the estrogen related receptor (ERR) signaling pathway - cell viability counter screen (AID 1224818);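 note: series mostly up to about 46 µM; viability measured after 17.5 h of compound exposure; % is set by controls: 0 for no effect and ±100 for the full control effect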
In short: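 ERR reporter cells plated 6 h at 37 C/5% CO2, then compounds in DMSO pin-transferred and incubated 17.5 h at 37 C. Viability read as CellTiter-Fluor fluorescence after 30 min at 37 C.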

[15] = qHTS assay to identify small molecule antagonists of the estrogen related receptor (ERR) signaling pathway from Tox21 library - cell viability counter screen (AID 1224834); note: nearly all actives have a fitted effect of over 30% in size; note: potency is the fitted concentration of half-maximal effect
In short: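 ERR reporter cells were plated 6 h before compound addition, then exposed to test compounds in DMSO for 17.5 h at 37 C. Viability was read as CellTiter-Fluor fluorescence after a 30-minute incubation at 37 C.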

[16] = biological target: Luciferin 4-monooxygenase (Photinus pyralis) (UniProt P08659); assay: qHTS assay to identify small molecule inhibitors of firefly luciferase (AID 1224835); note: nearly all actives have a fitted effect of over 25% in size; note: potency is the fitted concentration of half-maximal effect
Sequence of Luciferin 4-monooxygenase (Photinus pyralis) (P08659 whole entry, looked up): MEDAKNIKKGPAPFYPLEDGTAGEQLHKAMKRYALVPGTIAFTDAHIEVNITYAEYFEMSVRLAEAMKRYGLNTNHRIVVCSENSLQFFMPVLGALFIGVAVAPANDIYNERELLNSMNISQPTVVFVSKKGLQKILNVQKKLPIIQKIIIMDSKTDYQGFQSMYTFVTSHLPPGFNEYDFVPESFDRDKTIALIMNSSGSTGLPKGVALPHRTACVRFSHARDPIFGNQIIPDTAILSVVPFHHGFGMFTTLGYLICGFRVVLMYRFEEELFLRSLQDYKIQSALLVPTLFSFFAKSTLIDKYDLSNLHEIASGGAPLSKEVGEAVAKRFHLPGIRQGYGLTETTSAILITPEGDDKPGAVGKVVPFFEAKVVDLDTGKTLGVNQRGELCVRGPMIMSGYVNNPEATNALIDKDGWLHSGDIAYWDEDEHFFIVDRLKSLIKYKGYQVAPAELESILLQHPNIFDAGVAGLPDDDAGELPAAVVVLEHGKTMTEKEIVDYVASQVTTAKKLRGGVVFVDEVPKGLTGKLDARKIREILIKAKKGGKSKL
In short: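 Quantitative HTS format; KM concentrations of both substrates. Purified P. pyralis FLuc activity quantified from luminescence images.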

[17] = qHTS assay to identify small molecule antagonists of the retinoic acid receptor (RAR) signaling pathway (AID 1159552)
In short: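 Overnight-plated C3RL4 reporter cells get compound, then retinol to 1 uM final; plates sit 6 hr at 37 C, 5% CO2. A luciferase reagent is added and light output recorded after 30 min at room temperature.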

[18] = qHTS assay to identify small molecule agonists of the retinoic acid receptor (RAR) signaling pathway (AID 1159553); note: % is set by controls: 0 for no effect and ±100 for the full control effect
In short: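 C3RL4 cells carrying a RARE luciferase reporter were plated overnight at 37 C, then exposed to compounds in DMSO for 6 hr at 37 C and 5% CO2. Luminescence was read 30 min after luciferase reagent addition at room temperature.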

[19] = qHTS assay to identify small molecule agonists of the constitutive androstane receptor (CAR) signaling pathway - cell viability counter screen (AID 1224836); note: series mostly up to about 92 µM; % is set by controls: 0 for no effect and ±100 for the full control effect; nearly all actives have a fitted effect of over 45% in size
In short: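 Fluorescence from CellTiter-Fluor indicates live cells after 23 h exposure. The human hepatoma line expresses hCAR and a CYP2B6-2.2kb reporter. Incubation medium contains 0.75 uM PK11195 (final).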

[20] = qHTS assay to identify small molecule antagonists of the constitutive androstane receptor (CAR) signaling pathway - cell viability counter screen (AID 1224837); note: series mostly up to about 92 µM; % is set by controls: 0 for no effect and ±100 for the full control effect; nearly all actives have a fitted effect of over 45% in size
In short: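 HepG2 cells stably expressing hCAR and a CYP2B6-2.2kb reporter were plated and pre-incubated 4 hr at 37 C/5% CO2, then given compounds at 15 concentrations plus 50 nM CITCO (final). After 23 hr, viability was read by CellTiter-Fluor fluorescence.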

CCN(CC)CCCC(C)Nc1ccnc2cc(Cl)ccc12 (stereo not given)
inactive: Potency [1] | outcome [2] | outcome [3] | outcome [4] | outcome [5] | outcome [6] | activity, negative = cytotoxicity [7] -1.33% [at 8.39 µM] and 0.877% [at 19 µM] | activity change, negative = inhibition [8] 0.0918% [at 8.39 µM] and -4.56% [at 19 µM] | viability change, negative = cytotoxic [9] 0.716% [at 6.97 µM] and 1.22% [at 15.8 µM] | activation [10] 0.84% [at 6.97 µM] and -1.42% [at 15.8 µM] | activation [11] -0.146% [at 15.8 µM] | activity change, negative = cytotoxicity [12] -13.3% [at 6.97 µM] and -18.7% [at 15.8 µM] | activity change, negative = cytotoxicity [13] 1.59% [at 8.39 µM] and -1.6% [at 19 µM] | outcome [14] | viability change, negative = cytotoxic [15] -0.582% [at 8.39 µM] | activity change, negative = inhibition [16] -0.277% [at 10.5 µM] and -0.0339% [at 23.6 µM]

O=C(O)c1cc(=O)c2c(OCC(O)COc3cccc4oc(C(=O)O)cc(=O)c34)cccc2o1
inactive: outcome [2] | outcome [3] | outcome [4] | outcome [5] | outcome [6] | Potency [7] | Potency [8] | Potency [9] | outcome [10] | Potency [12] | outcome [13] | Potency [17] | Potency [18] | Potency [15] | Potency [16] | Potency [19] | Potency [20]

CCCCCCCCCCCCOCCO
inactive: Potency [1] | outcome [2] | outcome [3] | outcome [4] | outcome [5] | outcome [6] | Potency [7] | Potency [8] | Potency [9] | outcome [10] | Potency [12] | outcome [13] | Potency [17] | Potency [15] | Potency [20]
active: Potency [16] 25.2 µM and 30.9 µM

O=C(O)c1cc(O)c(O)c(O)c1
inactive: outcome [2] | outcome [3] | outcome [4] | outcome [5] | outcome [6] | Potency [7] | Potency [8] | Potency [9] | outcome [10] | Potency [11] | Potency [12] | outcome [13] | Potency [17] | Potency [18] | Potency [19] | Potency [20]
active: Potency [15] 61.7 µM

ON=C1CCCCC1
inactive: outcome [2] | outcome [3] | outcome [4] | outcome [5] | outcome [6] | Potency [7] | Potency [8] | Potency [9] | outcome [10] | Potency [12] | outcome [13] | Potency [17] | Potency [18] | Potency [15] | Potency [16] | Potency [20]
inactive and 38.9 µM (active): Potency [1]

O=C=NCCCCCCN=C=O
inactive: Potency [1] | outcome [2] | outcome [3] | outcome [4] | outcome [5] | outcome [6] | Potency [7] | Potency [9] | outcome [10] | Potency [12] | outcome [13] | Potency [17] | Potency [18] | Potency [15] | Potency [16] | Potency [20]
26.7 µM (active) and inactive: Potency [8]

O=C(O)c1ccccc1C(c1ccc(O)cc1)c1ccc(O)cc1
inactive: Potency [1] | outcome [2] | outcome [3] | outcome [4] | outcome [5] | outcome [6] | Potency [7] | Potency [8] | Potency [9] | outcome [10] | Potency [12] | outcome [13] | Potency [17] | Potency [18] | Potency [15] | Potency [16] | Potency [19] | Potency [20]

c1ccc(OCCOc2ccccc2)cc1
active: Potency [16] 28.2 µM and 35.6 µM
inactive: Potency [1] | outcome [2] | outcome [3] | outcome [4] | outcome [5] | outcome [6] | Potency [7] | Potency [8] | Potency [9] | outcome [10] | Potency [11] | Potency [12] | outcome [13] | Potency [15] | Potency [19] | Potency [20]

From PubChem BioAssay (Tox21)
